Source: PubChem
CDC25B-CDK2 inh – primary biochemical HTRF screen for blockers of M-phase inducer phosphatase 2 binding to CDK2/cyclin A; AID 1259370, 2018; HTRF CDC25B-CDK2/CyclinA binding, anti-His/anti-Flag; stronger effect = higher value; 94,000 tested, 0.72% active; z-score (test concentration not listed); P30305+P24941; in the data active = z-score above about 3.2
TAR Tat displ – TAR RNA-Tat peptide displacers, HIV-1, primary screen, biochemical, FRET, FAM/TAMRA-labeled Tat. HIV-1 TAR RNA, Tat peptide displacement FRET; stronger effect = higher value. z-score (no concentration beside the values). 100,000 tested, 0.6% active; active = z-score of 3 or more in at least 2 runs
Each line names hits and unclear results; the compound was inactive in the other large screens. Compounds with a hit are over-represented: about 0.86% of the library has one in this group of screens.

CCC(CC)C(=O)N(C)Cc1cc(=O)[nH]c2ccccc12	none
Cc1c(C(=O)O)sc2ncnc(NCc3ccc4c(c3)OCO4)c12	TAR Tat displ 5 (no result: CDC25B-CDK2 inh)
Nc1cccc(S(=O)(=O)NC2CCCC2)c1	none
O=S(=O)(c1ccc(F)cc1)N1CCN(Cc2ccc3c(c2)OCO3)CC1	CDC25B-CDK2 inh 15.8
C=CCOc1ccc(/C=C2\N=C(c3ccc([N+](=O)[O-])cc3Cl)OC2=O)cc1OCC	none (no result: TAR Tat displ)
O=C(NCCC1=CCCCC1)c1cnc(N2CCCC2)nc1	none
COc1ccc2nc(-n3nc(C)c4c3NC(=O)CC4c3ccc(C(C)(C)C)s3)sc2c1 (stereo not drawn)	none (no result: CDC25B-CDK2 inh)
Cc1ccc(-c2onc(C)c2C)cc1S(=O)(=O)N1CCCCC1C (stereo not drawn)	none (no result: CDC25B-CDK2 inh)
COc1ccc(C2CC(=O)N3CN(c4ccc(Br)cc4)CSC3=C2C#N)c(OC)c1 (stereo not drawn)	CDC25B-CDK2 inh 6.4
CSc1ccccc1NC(=S)Nc1ccc(Cl)cc1	none (no result: TAR Tat displ)
CCOc1ccc(C2Oc3ccc(Cl)cc3C3CC(c4ccco4)=NN32)cc1 (stereo not drawn)	none
CCC(C)C1NC(=S)N(Cc2ccccc2)C1=O (stereo not drawn)	none (no result: TAR Tat displ)
Cc1nc(N(C)C)ncc1C(=O)Nc1ccc2c(c1)OCO2	none (no result: CDC25B-CDK2 inh)
CC(=O)Nc1ccc2nc3c(=O)[nH]c(=O)[nH]c3nc2c1	CDC25B-CDK2 inh 8
Nc1ncc(C2=C(Cl)C(O)C(Cl)=C(Cl)C2O)s1 (stereo not drawn)	CDC25B-CDK2 inh 20 (no result: TAR Tat displ)
Cn1cc(S(=O)(=O)c2ccccc2)c(=O)c2cc(Cl)ccc21	none
Cc1ccc(/C=C/c2nn3c(-c4ccncc4)nnc3s2)cc1	none
Cc1ncc(COP(=O)(O)O)c(C=Nc2ccc3ccccc3c2)c1O	CDC25B-CDK2 inh 14 (no result: TAR Tat displ)
CCC1=NN(c2ccccc2)C(=O)C1	CDC25B-CDK2 inh 10
O=S(=O)(CCc1ccccc1)NCCc1csc2nc(-c3ccccc3F)nn12	none (no result: CDC25B-CDK2 inh)
CCCCNc1cc(N2CCN(CCO)CC2)c2noc3c2c1C(=O)c1ccccc1-3	TAR Tat displ 7.7
Cc1ccccc1Nc1c(-c2ccc(Cl)cc2)nc2cnccn12	none
Cc1ccc(C)n1-c1ccc(O)c(C(=O)O)c1	TAR Tat displ 32.5
CC1(C)N([O-])C2=C(c3ccccc3C2=O)[N+](=O)C1(C)C	CDC25B-CDK2 inh 17 (no result: TAR Tat displ)
CSc1ccc(C2CC(=O)N3CN(c4ccc(F)cc4)CSC3=C2C#N)cc1 (stereo not drawn)	CDC25B-CDK2 inh 5.22
CCOc1ccccc1-n1nnc(S(=O)(=O)c2ccc(CC)cc2)c1N	none
Cn1ncc2c(Nc3ccc(Cl)cc3)nc(NCCCN3CCOCC3)nc21	none (no result: CDC25B-CDK2 inh)
COCCNc1cc(N2CCN(C3CCCCC3)CC2)c2noc3c2c1C(=O)c1ccccc1-3	TAR Tat displ 8.07
CCCCSc1nnc(NC(=O)c2nn(-c3ccc(OC)cc3)ccc2=O)s1	none
CCN1CCN(C(=O)CN2C(=O)CSc3ccc(S(=O)(=O)N4CCOCC4)cc32)CC1	none (no result: TAR Tat displ)
Cc1nc2nc(NCc3cccs3)[nH]n2c(=O)c1CCC(=O)N1CCOCC1	none
COc1ccc(N2CSC3=C(C#N)C(c4c(F)cccc4Cl)CC(=O)N3C2)cc1 (stereo not drawn)	CDC25B-CDK2 inh 3.71
CCCCn1nc(NS(=O)(=O)c2ccccc2)c2cc3cccc(C)c3nc21	none
CNC(=O)c1ccc2c(c1)CCCN2S(C)(=O)=O	none
CCOc1cc(-c2cc(N)n(S(=O)(=O)Cc3ccccc3)n2)cc(OCC)c1OCC	none (no result: TAR Tat displ)
O=c1[nH]c2ccc(NCc3ccc(-c4ccccc4)o3)cc2[nH]1	none
O=C(Nc1ccc(Cl)c(Cl)c1)Nn1cnnc1	CDC25B-CDK2 inh 18 (no result: TAR Tat displ)
COc1ccccc1Nc1nc(-c2cc3c(ccc4ccccc43)oc2=O)cs1	none (no result: TAR Tat displ)
O=c1ccc2ccc(O)cc2o1	none (no result: CDC25B-CDK2 inh)
COc1cc(/C=C2\SC(=S)N(c3ccccc3)C2=O)ccc1OC(=O)C12CC3CC(CC(C3)C1)C2	none (no result: TAR Tat displ)
O=C(O)c1cnc[nH]1	CDC25B-CDK2 inh 3.9 (no result: TAR Tat displ)
CCSc1nn(C)c2nc3c(c(=O)n12)C(C)(CC)Cc1ccccc1-3 (stereo not drawn)	none
CN(C)CCNc1oc(-c2ccc(S(=O)(=O)N3CCc4ccccc4C3)cc2)nc1C#N	none
C=CC(=C)CC(NC)c1ccccc1 (stereo not drawn)	CDC25B-CDK2 inh 16
Cc1sc2c(c1C)CSC(C(=O)NCCN1CCCC1)=C2	TAR Tat displ 6.31 (no result: CDC25B-CDK2 inh)
CCC(C)NC(=O)C1=CC(c2ccc(F)cc2)=NS(=O)(=O)N1C (stereo not drawn)	TAR Tat displ 3.8
COc1ccccc1NC(=O)Nc1nc2c(s1)CCCCCC2	none (no result: CDC25B-CDK2 inh)
N#CC1=C2SCN(C3CCCCC3)CN2C(=O)CC1c1ccccc1Cl (stereo not drawn)	none
COc1cc(O)c2c(c1)oc(=O)c1c3cc(O)c(O)cc3oc21	TAR Tat displ 38.1 (no result: CDC25B-CDK2 inh)
COCCNc1cc(N2CCN(C)CC2)c2noc3c2c1C(=O)c1ccccc1-3	none
Cc1ccc(CNC(=O)NCCn2cnc3cc(C(=O)NC4CCCC4)ccc32)cc1	none (no result: CDC25B-CDK2 inh)
c1ccc(-n2cnc3cc(NCc4ccco4)ccc32)cc1	none
COc1cccc2cc(C(=O)Nc3cccc(C(C)=O)c3)c(=O)oc12	none (no result: TAR Tat displ)
O=C(c1cccc2cnccc12)N1CCCC1	none
O=C(Nc1ccc2snnc2c1)NC1CCCCC1	none
COC(=O)c1ccc(N2CSC3=C(C#N)C(c4cccs4)CC(=O)N3C2)cc1 (stereo not drawn)	none
CCC(=O)Nc1ccc2nc3c(=O)[nH]c(=O)[nH]c3nc2c1	none
COc1ccc(OCCn2nnc3sc4c(c3c2=O)CCCC4)cc1	TAR Tat displ 3.3
O=C1c2cccnc2C(=O)N1Cc1ccc(S(=O)(=O)NC2CCCCC2)cc1	none (no result: CDC25B-CDK2 inh)
CCCNC(=O)c1cc(CC)on1	none
Cc1cccc(-c2nc3scc(CCNS(=O)(=O)c4ccc(C)c(C)c4)n3n2)c1	none (no result: CDC25B-CDK2 inh)
N#CC1=C2N=C(N)c3ccccc3N2C2=C(C(=O)CCC2)C1c1cccc(Cl)c1 (stereo not drawn)	CDC25B-CDK2 inh 19
COc1ccc(-c2cc3nc(C)cc(NCc4cccnc4)n3n2)cc1OC	TAR Tat displ 5.1
CCc1ccc(C(c2ccc(CC)o2)c2cc3c(cc2[N+](=O)[O-])OCCO3)o1	CDC25B-CDK2 inh 4.4 (no result: TAR Tat displ)
Nc1ccc(F)c(-c2nnc(-c3ccccc3)o2)c1	TAR Tat displ 33 (no result: CDC25B-CDK2 inh)
O=C(O)c1ccccc1-c1c2ccc3cc(O)ccc3c2oc2c1ccc1cc(=O)ccc12	TAR Tat displ 25
COc1ccc(C)cc1-n1nnc(-c2nc(-c3ccccc3)no2)c1C	none (no result: CDC25B-CDK2 inh)
COCCNc1cc(N2CCCC2)c2noc3c2c1C(=O)c1ccccc1-3	none
CCOc1ccc(-c2nc(CSc3nc4ncccc4[nH]3)c(C)o2)cc1OC	none (no result: CDC25B-CDK2 inh)
CCCCn1c(=O)[nH]c2c(c1=O)C(C)(C)Cc1ccccc1-2	none
CCOC(=O)C1CCN(c2cc(NCCOC)c3c4c(onc24)-c2ccccc2C3=O)CC1	none
CCOc1ccc(-c2csc(-c3cc4c([nH]c3=O)CC(c3ccco3)CC4=O)n2)cc1 (stereo not drawn)	CDC25B-CDK2 inh 19
O=C(c1cccc(CN2CCN(Cc3ccccc3)CC2)c1)N1CCC(O)CC1	none (no result: TAR Tat displ)
Cc1nn(Cc2noc(-c3cc4ccccc4[nH]3)n2)c(C)c1S(=O)(=O)N1CCCC1	none (no result: CDC25B-CDK2 inh)
